A number with no mark means an inactive call. For some assays here: Results with a measured potency or affinity are listed apart. The source made the active and inactive calls. Unless noted, the rule behind the calls is not given here.
How the values were obtained:
[1] = antimalarial activity against Dd2 strain (AID 2302;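 active = growth inhibition above 50% at the single 2 µM test dose, taken to imply half-maximal potency below 2 µM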;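 note: 0% = DMSO untreated growth and 100% = chloroquine plus artemisinin killed control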); settings: P. falciparum Dd2 in RBCs, LDH growth readout, 72 h; at 2 µM; hits give high values
[2] = human hepatoma cell viability loss – ATP luminescence, cytotoxicity control for P. falciparum antimalarial project, primary screen (AID 2303;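 active = inhibition above 50%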;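 note: 0% = DMSO wells and 100% = digitonin-killed cells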); settings: HepG2 viability, 24-48 h, at 10 µM, hits give high values
[3] = molecular target: L-lactate dehydrogenase (Plasmodium falciparum (isolate CDC / Honduras)) (UniProt Q27743); test: PfLDH activity inhibition – cell lysate, 3D7 strain, counter-screen for P. falciparum growth inhibition project (AID 2304);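 note: 0% = vehicle and 100% = reference inhibitor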; settings: P. falciparum 3D7 crude extract, LDH APAD/NBT absorbance; at 2 µM; hits give high values
Sequence of L-lactate dehydrogenase (Plasmodium falciparum (isolate CDC / Honduras)) (Q27743 whole entry, looked up): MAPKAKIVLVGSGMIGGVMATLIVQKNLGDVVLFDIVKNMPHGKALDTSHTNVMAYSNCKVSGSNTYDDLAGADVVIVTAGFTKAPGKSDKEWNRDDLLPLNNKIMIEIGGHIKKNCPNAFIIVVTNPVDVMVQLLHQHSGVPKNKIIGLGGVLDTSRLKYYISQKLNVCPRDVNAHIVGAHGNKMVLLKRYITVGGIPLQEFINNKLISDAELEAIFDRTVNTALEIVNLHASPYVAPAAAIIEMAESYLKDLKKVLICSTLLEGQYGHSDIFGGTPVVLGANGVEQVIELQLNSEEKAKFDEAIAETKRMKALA

[4] = inhibition of 3D7 malaria parasite growth – strain 3D7 (AID 2306);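 note: 0% = DMSO wells and 100% = chloroquine plus artemisinin control wells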; settings: P. falciparum 3D7 erythrocytic growth, LDH absorbance, 72 h; at 2 µM; hits give high values
[5] = molecular target: Calcium-dependent protein kinase 1 (Plasmodium falciparum (isolate 3D7)) (UniProt P62344); test: PfCDPK1 kinase inhibitors, biochemical, TCAMS library (AID 1159585; cut-off not given, nearly all actives have IC50 up to about 0.98 µM;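 note: inhibitors leave more ATP so luminescence rises with inhibition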); settings: recombinant PfCDPK1, Kinase-Glo ATP depletion luminescence
Sequence of Calcium-dependent protein kinase 1 (Plasmodium falciparum (isolate 3D7)) (P62344 whole entry, looked up): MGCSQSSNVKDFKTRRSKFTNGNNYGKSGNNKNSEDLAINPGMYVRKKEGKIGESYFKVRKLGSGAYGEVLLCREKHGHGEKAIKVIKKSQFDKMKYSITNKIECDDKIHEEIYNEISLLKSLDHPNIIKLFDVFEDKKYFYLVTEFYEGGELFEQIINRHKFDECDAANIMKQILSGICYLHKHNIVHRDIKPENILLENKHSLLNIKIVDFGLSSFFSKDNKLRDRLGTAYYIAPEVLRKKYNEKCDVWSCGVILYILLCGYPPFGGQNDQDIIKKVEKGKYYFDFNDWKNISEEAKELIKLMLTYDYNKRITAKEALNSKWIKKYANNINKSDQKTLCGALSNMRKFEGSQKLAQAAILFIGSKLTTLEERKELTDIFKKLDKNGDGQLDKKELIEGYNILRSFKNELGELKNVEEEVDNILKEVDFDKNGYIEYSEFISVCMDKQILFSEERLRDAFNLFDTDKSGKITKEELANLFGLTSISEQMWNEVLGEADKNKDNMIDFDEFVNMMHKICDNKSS

[6] = molecular target: Plasmodium falciparum protein kinase 6 (PK6, PF3D7_1337100) (UniProt Q8IDW1); test: PfPK6 kinase inhibitors, biochemical, TCAMS library (AID 1159586); settings: recombinant PfPK6, Kinase-Glo ATP depletion luminescence
Sequence of Plasmodium falciparum protein kinase 6 (PK6, PF3D7_1337100) (Q8IDW1 1-305): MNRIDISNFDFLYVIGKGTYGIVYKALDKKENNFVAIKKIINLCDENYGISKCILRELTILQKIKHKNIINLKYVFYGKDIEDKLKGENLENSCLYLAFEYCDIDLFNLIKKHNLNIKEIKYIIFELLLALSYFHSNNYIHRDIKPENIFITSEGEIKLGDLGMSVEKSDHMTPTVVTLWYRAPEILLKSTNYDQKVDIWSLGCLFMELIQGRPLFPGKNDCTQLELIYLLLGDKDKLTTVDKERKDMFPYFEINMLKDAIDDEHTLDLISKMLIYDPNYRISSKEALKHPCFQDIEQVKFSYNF

[7] = molecular target: Protein kinase 7 (PK7), Plasmodium falciparum 3D7 (PF3D7_0213400) (UniProt Q7YTF7); test: inhibition of Plasmodium PK7 catalytic activity – biochemical, TCAMS antimalarial set, Kinase-Glo luminescence (AID 1159587); settings: recombinant PfPK7, Kinase-Glo ATP depletion luminescence
Sequence of Protein kinase 7 (PK7), Plasmodium falciparum 3D7 (PF3D7_0213400) (Q7YTF7 1-343): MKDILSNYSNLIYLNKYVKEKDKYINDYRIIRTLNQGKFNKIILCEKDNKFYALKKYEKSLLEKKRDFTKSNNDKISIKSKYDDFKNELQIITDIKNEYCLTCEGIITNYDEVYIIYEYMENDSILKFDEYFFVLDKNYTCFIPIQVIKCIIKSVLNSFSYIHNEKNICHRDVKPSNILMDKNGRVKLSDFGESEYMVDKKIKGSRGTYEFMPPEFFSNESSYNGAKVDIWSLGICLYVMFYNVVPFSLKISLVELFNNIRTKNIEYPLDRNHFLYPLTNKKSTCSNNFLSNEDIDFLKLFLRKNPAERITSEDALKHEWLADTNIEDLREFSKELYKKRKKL

[8] = molecular target: Calcium-dependent protein kinase 4 (Plasmodium falciparum (isolate 3D7)) (UniProt Q8IBS5); test: PfCDPK4 kinase inhibitors, biochemical, TCAMS library (AID 1159588; cut-off not given, nearly all actives have IC50 up to about 0.91 µM); settings: recombinant PfCDPK4, Kinase-Glo ATP depletion luminescence
Sequence of Calcium-dependent protein kinase 4 (Plasmodium falciparum (isolate 3D7)) (Q8IBS5 whole entry, looked up): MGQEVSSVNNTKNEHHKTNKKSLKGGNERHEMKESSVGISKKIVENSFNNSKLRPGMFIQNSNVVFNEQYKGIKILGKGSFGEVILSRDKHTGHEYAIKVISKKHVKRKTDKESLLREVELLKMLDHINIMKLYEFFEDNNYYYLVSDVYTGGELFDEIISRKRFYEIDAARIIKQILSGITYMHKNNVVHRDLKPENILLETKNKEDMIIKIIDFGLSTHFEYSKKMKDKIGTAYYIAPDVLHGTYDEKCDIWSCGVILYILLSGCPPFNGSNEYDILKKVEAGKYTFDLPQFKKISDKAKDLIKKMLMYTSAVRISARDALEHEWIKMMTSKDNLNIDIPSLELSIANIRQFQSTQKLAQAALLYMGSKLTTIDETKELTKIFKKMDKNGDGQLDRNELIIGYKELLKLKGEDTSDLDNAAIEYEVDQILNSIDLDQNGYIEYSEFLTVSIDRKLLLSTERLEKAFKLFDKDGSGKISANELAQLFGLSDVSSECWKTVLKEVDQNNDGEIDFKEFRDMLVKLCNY

SMILES | growth inhibition [1] | inhibition [2] | inhibition [3] [%] | growth inhibition [4] | outcome [5] | outcome [6] | outcome [7] | outcome [8]
CN(C)CCCOc1cccc(NC(=O)Nc2ccc(Cl)c(Cl)c2)c1 | 8% | 6% | -1 | 90% (active) | inactive | inactive | inactive | inactive
CCc1cn2c3c(cc(C(=O)N[C@@H](Cc4ccccc4)[C@H](O)CNC4CCCC4)cc13)N(C)S(=O)(=O)CC2 | 99% (active) | 6% | -8 | 100% (active) | inactive | inactive | inactive | inactive
COc1ccc2nccc([C@@H](O)CN3CCC(NCc4cc5c(F)ccc(F)c5[nH]4)CC3)c2n1 | 76% (active) | 22% | -6 | 101% (active) | inactive | inactive | inactive | inactive
Cc1cccc(C)c1N1CCN(C2CCC(NC(=O)/C=C/c3ccccc3)CC2)CC1 (configuration not stated) | 34% | 38% | -2 | 83% (active) | inactive | inactive | inactive | inactive
COc1ccc2c(c1)nc(CN=C(N)N)n2Cc1ccc(Cl)cc1 | 99% (active) | 12% | 4 | 102% (active) | inactive | inactive | inactive | inactive
Cc1cccc2[nH]c(-c3cccc(-c4ccc(NC(=O)Nc5ccsc5)cc4)c3)nc12 | 99% (active) | 27% | 0 | 100% (active) | inactive | inactive | inactive | inactive
CCNc1cc(C(=O)N[C@@H](Cc2ccccc2)[C@H](O)CN[C@@H]2CCc3ccccc32)cc(N2CCCCS2(=O)=O)c1 | 97% (active) | -7% | 4 | 98% (active) | inactive | inactive | inactive | inactive
CC(NCC(O)Cn1c2ccccc2c2ccccc21)c1ccccc1 (configuration not stated) | 85% (active) | 37% | 9 | 96% (active) | inactive | inactive | inactive | inactive
Cc1cccc2[nH]c(-c3ccc(-c4ccc(C(=O)NCCc5cn(C)cn5)cc4)s3)nc12 | 8% | -6% | -2 | 88% (active) | inactive | inactive | inactive | inactive
CC(=O)c1ccccc1OCCSc1nnc(Cc2cccs2)n1C1CCCCC1 | 1% | 19% | -5 | 87% (active) | inactive | inactive | inactive | inactive
O=C(NCCc1ccc(Cl)c(Cl)c1)[C@@H]1CCCN1C(=O)c1ccc(O)c(-c2ccc(Cl)c(Cl)c2)c1 | 99% (active) | -2% | -2 | 99% (active) | inactive | inactive | inactive | inactive
COc1ccc(Nc2nccc(N3CCC(NC(=O)Nc4cccc(C(C)=O)c4)C3)n2)cc1 (configuration not stated) | 79% (active) | 29% | -11 | 98% (active) | inactive | inactive | inactive | inactive
CC(C)c1ccc(NC(=O)NC2CCN(CCCCCNC(=O)/C=C/c3ccc(Cl)c(Cl)c3)CC2)cc1 | 19% | -5% | -2 | 100% (active) | inactive | inactive | inactive | inactive
O=C(NC1CCN(Cc2ccccc2)C1)c1ccc(Nc2ccc(Br)cc2)nc1 (configuration not stated) | 21% | 19% | -1 | 94% (active) | inactive | inactive | inactive | inactive
CCCSc1nc2c(c(=O)n1Cc1ccco1)C1(CCCCC1)Cc1ccccc1-2 | 95% (active) | -1% | 0 | 100% (active) | inactive | inactive | inactive | inactive
COc1ccc(-c2nc(NC(=O)Cc3ccc(OC)c(OC)c3)sc2C)cc1 | 22% | 33% | -2 | 93% (active) | inactive | inactive | inactive | inactive
COc1cc2nc(Nc3ccc4c(ccn4Cc4ccccc4)c3)nc(Nc3ccc4c(ccn4Cc4ccccc4)c3)c2cc1OC | 80% (active) | -6% | 2 | 89% (active) | inactive | inactive | inactive | inactive
CCCc1ccc(NC(=O)c2cccc(CN3CCCN(Cc4cccc(C#N)c4)CC3)c2)cc1 | 0% | 20% | -4 | 85% (active) | inactive | inactive | inactive | inactive
O=C(Nc1cccc(-c2nn3ncccc3c2-c2ccnc(Nc3ccc(N4CCOCC4)cc3)n2)c1)c1c(F)cccc1F | 75% (active) | 75% (active) | 7 | 101% (active) | inactive | inactive | inactive | inactive
